According to PubChem BioAssay AID651965 (National Center for Advancing Translational Sciences (NCATS), 2013):
Screen size: about 340,000 compounds; about 6,400 (1.9%) were called active. Another 4% or so got no clear call; they are omitted. The entries come from a sample that favours actives as a whole. Values without a mark were called inactive. The call rests on the fitted dose curve; in most records, active means well fitted falling curve with a large enough effect; inconclusive means small, poorly fitted or top-dose-only effect; inactive means no such curve, though single readings can be large or run the other way.

Biological target: ATP-dependent Clp protease proteolytic subunit (Bacillus subtilis (strain 168)) (UniProt P80244)
Experiment: qHTS Assay for Activators of ClpP; further: the source files actives as falling curves though it sought activators and does not explain the sign; nearly all actives have a fitted effect of over 65% in size
Conditions: purified B. subtilis ClpP, FRET peptide cleavage, 20 min; series mostly up to 57.5 µM; activity change, negative = active: at the top concentration
Source text: The Clp protease proteolytic subunit (ClpP) is the core unit of the Clp complex belonging to the peptidase family S14 that hydrolyzes protein into small peptides in the presence of ATP and magnesium. It is ubiquitously expressed and is the major protease in bacteria. […] Unlike common antibiotics that simply interfere with the essential enzyme activity, ADEP binding activates the ClpP core in the absence of the regulatory Clp-ATPases leading to uncontrolled proteolysis and eventually cell death. Activators binding to the docking site on ClpP can also block formation of the ClpXP and ClpA/C-P holoenzyme complexes interfering with the normal biological functions of ClpP and thus have the potential to become new anti-microbials.
To identify activators of ClpP, a FRET based quenching reversal assay was developed using a purified B. subtilis ClpP and a decapeptide substrate (FRET-FV). The FRET-FV is tagged with a fluorescent molecule amino benzoic acid (donor) at the N-terminus and a nitrotyrosine quencher (acceptor) at the C-terminus. FRET-FV cleaves upon activation of ClpP with ADEP treatement and reverses the quenching effect of the nitrotyrosine causing an increase in fluorescence emission signal at 430nm. This assay was used to screen the Molecular Libraries Small Molecule Repository (MLSMR).
NIH Molecular Libraries Probe Production Centers Network [MLPCN]
NIH Chemical Genomics Center [NCGC]
Assay Submitter (PI): Michael Maurizi, National Cancer Institute
Two and a half microL/well of purified enzyme solution (final concentrations 10 microg/mL B. subtilis ClpP in 100 mM Tris/HCl pH8, 100 mM KCl, 0.05% low protease BSA, 2.5% glycerol, 0.01% Tween-20 buffer) was dispensed into 1536-well assay plates (Greiner, black solid, medium-binding plates) with Aurora Discovery BioRAPTR Flying Reagent Dispenser (FRD, Beckton-Dickenson). Compound solution (23 nL) was transferred to the assay plate using Kalypsys pin tool equipped with a 1536-pin tool. […] FRET signals at time 0 and after 20 min room temperature incubation were obtained using the PerkinElmer Envision plate reader with 320nm excitation and 430nm emission filters. Delta FRET value (Time 20 - Time 0) was calculated and normalized to the delta FRET value of positive control ADEP (5.8 microM final concentration) and negative control DMSO and no enzyme wells.

Row | SMILES | activity change, negative = active [%] | Potency
1 | COC(=O)c1ccc2nc(-c3ccc(F)cc3)c(Cc3ccc(C)cc3)n2c1 | -16.6 | 
2 | CCOC(=O)C1C(C)C(C(C)(C)C)N(S(=O)(=O)c2ccc(C)cc2)C1c1ccccc1 (stereo not given) | 0.713 | 
3 | COc1cccc(C(=O)OCc2cc(=O)oc3c(C)c(C)ccc23)c1OC | 2.05 | 
4 | N#Cc1ccc[n+](CC(=O)c2ccc(F)cc2)c1 | 0.138 | 
5 | Cc1ccccc1N1CCN(CCCOc2ccc3c(C)cc(=O)oc3c2)CC1 |  | 35.5 µM (active)
6 | O=[N+]([O-])c1ccc(/C=C/c2ccc3cccnc3c2)cc1 | -3.98 | 
7 | COc1ccccc1NC(=S)N1CCC(NC(=O)C23CC4CC(CC(C4)C2)C3)CC1 | -2.04 | 
8 | COc1ccc(CCNC(=O)c2nn(C)c3c2CSc2ccccc2-3)cc1OC | -0.894 | 
9 | O=C(O)c1cnn2c(C(F)(F)F)cc(-c3ccccc3)nc12 |  | 0.631 µM (active)
10 | O=[N+]([O-])c1cc(C(F)(F)F)ccc1NN=C1CCCC1 |  | 31.6 µM (active)
11 | CCOC(=O)[C@]12CCC=C1N(CCC1=CCCCC1)C(=O)[C@H](CC(=O)NCc1ccc(C)o1)C2 | 0.969 | 
12 | CCCS(=O)(=O)NC(=O)C1(C)CCCN(C(=O)c2cc(C)on2)C1 (stereo not given) | -2.31 | 
13 | Cc1nc2ccccc2cc1O |  | 3.55 µM (active)
14 | CSc1ccccc1-c1nnc(NC(=O)c2ccc3c(c2)OCCO3)o1 | 4.31 | 
15 | COc1ccccc1CC(=O)Nc1ccc([N+](=O)[O-])cc1OC |  | 7.08 µM (active)
16 | CCOc1ccc(S(=O)(=O)NCCC(=O)NCC2CCCO2)cc1 (stereo not given) | -0.322 | 
17 | CN(/N=C/c1ccccc1)C(=S)c1ccccc1 | -1.22 | 
18 | OC[C@@H]1CN(Cc2cccs2)C[C@H](n2cnc3c(Nc4ccccc4)ncnc32)O1 | -29.3 | 
19 | CCc1c(C)nc2cc(-c3cccs3)[nH]n2c1=O |  | 22.4 µM (active)
20 | C=CCc1cccc2cc(C(=O)OCC)c(=O)oc12 |  | 35.5 µM (active)
21 | Cc1ccc2[nH]c(=O)c(CN(CCCN(C)C)C(=O)Nc3cccc(Cl)c3)cc2c1 | -15.6 | 
22 | CC(=O)Nc1cccc(C(=O)OCC(=O)c2ccc3c(c2)OCO3)c1 |  | 12.6 µM (active)
23 | CN1CCN(c2oc(-c3ccc(COc4ccc(Cl)cc4)o3)nc2C#N)CC1 |  | 35.5 µM (active)
24 | CC(=O)C[C@@H]1OC[C@H](CO)N1S(=O)(=O)c1ccc(C)cc1 | 0.114 | 

Row | SMILES | activity change, negative = active [%] | Potency
25 | CC(C)(C)C1CCc2c(sc3nc(SCC(N)=O)nc(N)c23)C1 (stereo not given) | -15.5 | 
26 | Cc1cccc(C)c1-n1nnnc1C1(C)CCC(=O)N1CCOc1ccccc1 (stereo not given) | 2.41 | 
27 | Clc1ccccc1SCc1nc2ccccc2[nH]1 | -2.24 | 
28 | Cc1ccc(-c2nc(=N)sn2Cc2ccccc2)cc1 | -3.16 | 
29 | O=C(Nc1ccccc1-c1nnn(CC(=O)N2CCN(c3ccccc3)CC2)n1)c1cccs1 | -19.7 | 
30 | CC[C@@H]1CC2=C(C(=O)OC(C)(C)O2)[C@@H](CC)O1 | -1.94 | 
31 | Cc1nccn1-c1ccc(NC(=O)[C@H]2O[C@@H](n3ccc(=O)[nH]c3=O)[C@H](O)[C@@H]2O)cc1 | 2.72 | 
32 | Nc1[nH]c(C(=O)c2ccccc2)c(-c2ccncc2)c1C(=O)NCc1cccc2ccccc12 | 0.831 | 
33 | Cc1ccnc(N2CCC(C(=O)NC3CCCCCC3)CC2)n1 |  | 25.1 µM (active)
34 | Cc1cccc(C)c1-n1nnnc1C(CCc1ccccc1)N1CCN(C/C=C/c2ccccc2)CC1 (stereo not given) | 2.81 | 
35 | CCOc1cccc2cc(C(=O)OCC(=O)Nc3c(C)cccc3CC)c(=O)oc12 | 12.9 | 
36 | O=C(COC(=O)C1(c2ccc(F)cc2)CCCC1)N1CCNC1=O | -1.05 | 
37 | O=C1NC[C@H](Cc2ccc(O)cc2)N(C[C@H]2CCCN2C[C@H](Cc2ccccc2)N2C[C@H](Cc3ccccc3)N(CCc3ccccc3)C(=O)C2=O)C1=O | -3.18 | 
38 | CCOc1ccc(C2=CC(c3ccccc3)n3ncnc3N2)cc1 (stereo not given) | 4.25 | 
39 | CC(=O)c1c(C)[nH]c(C(=O)COc2ccc3c(C)cc(=O)oc3c2)c1C | -6.06 | 
40 | COc1nc(NCc2ccc(Cl)cc2)nc(OC)n1 | -1.49 | 
41 | Nc1nc2cc(Cl)ccc2n1N | 0.944 | 
42 | O=S1(=O)CC(N2CCN(Cc3ccccc3F)CC2)CN1Cc1cn(Cc2ccccc2)nn1 (stereo not given) | 0.896 | 
43 | c1ccc(-c2cc(-c3ccccc3)[nH]n2)cc1 | -3.14 | 
44 | CC(=O)NC(c1ccccc1)c1nc(-c2ccccc2C)cs1 (stereo not given) | -4.42 | 
45 | CN(C)c1ccc(/C=C/C=C/c2ccnc3ccccc23)cc1 | 1.11 | 
46 | COC(=O)[C@@]12C[C@@H](CC(=O)NCCCCc3ccccc3)C(=O)N(CCc3ccc(OC)c(OC)c3)C1=CCC(C)(C)C2 | -3.69 | 
47 | COc1cncc(-c2cnc3sc(NCCc4ccccn4)nn23)c1 | -1.28 | 
48 | COc1cccc(N(CC(=O)Nc2cccc(F)c2)S(C)(=O)=O)c1 | -0.426 | 

Row | SMILES | activity change, negative = active [%] | Potency
49 | COc1ccc(N2C(=O)c3cccc4cccc(c34)C2=O)nn1 |  | 15.8 µM (active)
50 | CN(CCO)C(=O)c1nc[nH]c1C(=O)N(C)Cc1ccccc1 | 2.81 | 
51 | CC1(C)Cc2c(sc(NC(=O)C(=O)N3CCOCC3)c2C#N)CO1 | -0.519 | 
52 | CCOC(=O)c1sc(C)c2c1NC(C)(c1cccc3ccccc13)NC2=O (stereo not given) |  | 28.2 µM (active)
53 | CCOC(=O)C1Cn2c(nc3c(c2=O)C(C)(CC)Cc2ccccc2-3)S1 (stereo not given) |  | 28.2 µM (active)
54 | CCN1C(=O)[C@H]2[C@@H](c3ccc(-c4ccc(F)cc4)cc3)N[C@@](Cc3ccccc3)(C(=O)OC)[C@H]2C1=O | -23.2 | 
55 | O=C(NCc1ccc2c(c1)OCO2)c1cc(F)c(F)cc1Cl | 0.908 | 
56 | CCC(C)N(c1ccc(/C=C/c2ccnc3ccccc23)cc1)C(C)CC (stereo not given) | -0.824 | 
57 | O=C(NCc1cccnc1)c1cn(-c2ccccc2)nc1-c1cccs1 | -27.6 | 
58 | Cc1ccc(-c2nc3c(Cl)cc(C(F)(F)F)cn3c2Cc2cccc(Cl)c2)cc1 | -12.4 | 
59 | O=C(Nc1ccccc1)N1CCC(C(=O)N2CCN(Cc3ccccc3)CC2)CC1 | -1.62 | 
60 | CN(C)CCCOc1ccc(-c2ccc3nccn3c2)cn1 | -24.3 | 
61 | COc1ccc2c(c1)C(C)=CC(C)(C)N2C(=O)CNCc1ccc2c(c1)OCO2 | 2.1 | 
62 | C=CCOc1ccc(/C=C/C(=O)OCC(=O)NCC2CCCO2)cc1 (stereo not given) | 3.23 | 
63 | Cc1ccc(C(=O)NCCSc2c(C)[nH]c3ccccc23)cc1C | -0.725 | 
64 | CCc1cc(C(=O)N(CC)CC(=O)Nc2c(F)cccc2F)sc1C | -1.44 | 
65 | Cc1ccc(-c2cc(C(=O)NC3CCN(Cc4ccccc4)CC3)c3ccccc3n2)cc1 | -0.514 | 
66 | CN(Cc1ccccc1)C(=O)CCC1CCN(C(=O)c2ccco2)CC1 | 1.04 | 
67 | O=C(Cn1nc(C(F)(F)F)c2c1CCC2)NCc1ccc(F)cc1 | -1.32 | 
68 | Cc1cc[n+](C2CCCCC2)cc1 | -7.91 | 
69 | COc1ccc(CCNC(=O)COc2cc(C)cc3oc(=O)c(C)c(C)c23)cc1OC | -6.73 | 
70 | CCOC(=O)c1cc2c(n(-c3ccc(C)cc3)c1=O)CCCC2=O |  | 31.6 µM (active)
71 | CCOC(=O)[C@]12CCCC=C1N(Cc1cccc3ccccc13)C(=O)[C@H](CC(=O)NCC13CC4CC(CC(C4)C1)C3)C2 | -3.53 | 
72 | Cc1nn(CC(=O)N2CCN(c3cccc(C(F)(F)F)c3)CC2)c(=O)c2cc3sccc3n12 | -1.4 | 

Row | SMILES | activity change, negative = active [%] | Potency
73 | C[N+]1(CC(=O)c2cccs2)CCOCC1 | 1.49 | 
74 | CN(C)CCCNC(=O)c1ccc2[nH]c3ccccc3c2c1 |  | 12.6 µM (active)
75 | O=C(c1ccco1)N(Cc1cccs1)c1ccc(O)cc1 | -3.06 | 
76 | O=C1NC[C@H](Cc2ccc(O)cc2)N(C[C@@H]2CCCN2C[C@H](Cc2ccccc2)N2C[C@H](Cc3ccccc3)N(CC3CCCCC3)C(=O)C2=O)C1=O | -3.68 | 
77 | COc1cccc(C(=O)c2cc3ccc(O)cc3oc2=O)c1 | -2.45 | 
78 | COCCNc1nc(NCc2ccc(NC(C)=O)cc2)c2sccc2n1 | -15.9 | 
79 | CS(=O)(=O)c1ccc(-c2nnc(NC(=O)c3ccc4c(c3)OCCO4)o2)cc1 | -16.1 | 
80 | CCC(=O)Nc1ccc(C)cc1-c1nc2ccccc2n(Cc2ccccc2)c1=O | 0.727 | 
81 | COc1ccc(NC(=O)CSc2nc3ccccc3[nH]2)cc1 | -0.614 | 
82 | CC1=C(C(=O)N(C(C)C)C(C)C)CC(CC(=O)NCC2CCCCC2)C(=O)N1Cc1ccccc1 (stereo not given) | 1.72 | 
83 | CCc1nc2c(OCc3ccc(C(F)(F)F)cc3)cccn2c1N(C)C(=O)CC(C)C | 1.18 | 
84 | Cc1cccc(C(=O)Nc2ccccc2-c2nnn(CC(=O)Nc3ccc4c(c3)OCCO4)n2)c1 | 3.15 | 
85 | O=C(NCc1cccnc1)c1cc(C2CCCN(C(=O)CCCc3ccccc3)C2)on1 (stereo not given) | 1.82 | 
86 | CC(C)N1C(=O)c2ccccc2NC(=O)C1C(=O)NCc1cccs1 (stereo not given) | -9.21 | 
87 | O=C(NNc1nc(N2CCCC2)nc(N2CCCC2)n1)c1ccccc1 | 0.913 | 
88 | O=C(Cn1c(-c2ccccn2)nc2ccccc21)NCCN1CCOCC1 |  | 28.2 µM (active)
89 | CN(N)c1nc(N2CCCC2)nc(N2CCCC2)n1 |  | 31.6 µM (active)
90 | NC(=O)CSC1=Nc2ccccc2C2=NC(CCC(=O)NCc3ccc(F)cc3)C(=O)N12 (stereo not given) |  | 28.2 µM (active)
91 | CCOC(=O)CSC1=Nc2ccccc2C2=NC(CCC(=O)NCc3ccc(F)cc3)C(=O)N12 (stereo not given) | 4.54 | 
92 | CCc1nc2ccc(C(=O)N(C)Cc3ccco3)cn2c1N(C)C(=O)Cc1ccccc1 | -2.03 | 
93 | CC(=O)Nc1cccc(-c2cc3nc(NCc4cccnc4)n(C)c(=O)c3s2)c1 | -19.5 | 
94 | CC(=O)Nc1cc(C(=O)NCc2ccc(F)cc2Cl)ccc1Sc1ccc(Cl)cc1 | -9.43 | 
95 | O=C1NC[C@H](CCCCN2CCN(CCc3ccccc3)C(=O)C2=O)N(CC2CCCCC2)C1=O | -1.02 | 
